# Test results as given in PMC7862700, “An all-to-all approach to the identification of sequence-specific readers for epigenetic DNA modifications on cytosine”.
# Columns and labels:
# Test in all cases: DAPPL (digital affinity profiling via proximity ligation, sequencing); 10 mM Tris-HCl pH 7.5, 50 mM NaCl, 1 mM DTT, 4% glycerol, room temperature, 30 min; GST-TFs on glutathione beads, 16-mer random dsDNA library, 0.1% formaldehyde crosslink after washing; high values mean tight binding
# FLI1 = molecular target: T1, FLI1 (Homo sapiens, UniProt Q01543 1-452); details: protein: recombinant; tags: N-terminal GST; dsDNA, one strand shown
# T1 sequence: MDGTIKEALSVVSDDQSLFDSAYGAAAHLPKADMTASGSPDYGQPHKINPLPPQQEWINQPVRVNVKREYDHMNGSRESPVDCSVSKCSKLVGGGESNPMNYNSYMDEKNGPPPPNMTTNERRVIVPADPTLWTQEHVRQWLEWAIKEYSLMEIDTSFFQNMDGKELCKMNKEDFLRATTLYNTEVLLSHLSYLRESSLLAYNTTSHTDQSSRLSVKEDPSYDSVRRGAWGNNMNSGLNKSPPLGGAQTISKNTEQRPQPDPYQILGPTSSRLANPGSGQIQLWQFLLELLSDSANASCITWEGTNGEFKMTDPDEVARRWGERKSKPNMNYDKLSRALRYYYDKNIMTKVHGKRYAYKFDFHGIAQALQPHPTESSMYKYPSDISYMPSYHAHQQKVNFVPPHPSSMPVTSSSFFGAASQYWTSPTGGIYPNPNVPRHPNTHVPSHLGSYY
# Procedure, shortened: (§1)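 GST fusions of human transcription factors were expressed in yeast and captured with glutathione beads. Once given DNA barcodes and pooled alongside a tag-only sample, they were incubated for 30 min at room temperature with 200 nmole of a random double-stranded 16-mer DNA library in Tris/NaCl/DTT/glycerol buffer, then washed, crosslinked (0.1% formaldehyde), proximity-ligated, PCR-amplified and sequenced on an Illumina NextSeq500. The binding signal of each hexamer is its read frequency for a factor divided by its frequency for the tag-only sample.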
# ELK1 = molecular target: T2, ELK1 (Homo sapiens, UniProt P19419 1-428); details: protein: recombinant; tags: N-terminal GST; dsDNA, one strand shown
# T2 sequence: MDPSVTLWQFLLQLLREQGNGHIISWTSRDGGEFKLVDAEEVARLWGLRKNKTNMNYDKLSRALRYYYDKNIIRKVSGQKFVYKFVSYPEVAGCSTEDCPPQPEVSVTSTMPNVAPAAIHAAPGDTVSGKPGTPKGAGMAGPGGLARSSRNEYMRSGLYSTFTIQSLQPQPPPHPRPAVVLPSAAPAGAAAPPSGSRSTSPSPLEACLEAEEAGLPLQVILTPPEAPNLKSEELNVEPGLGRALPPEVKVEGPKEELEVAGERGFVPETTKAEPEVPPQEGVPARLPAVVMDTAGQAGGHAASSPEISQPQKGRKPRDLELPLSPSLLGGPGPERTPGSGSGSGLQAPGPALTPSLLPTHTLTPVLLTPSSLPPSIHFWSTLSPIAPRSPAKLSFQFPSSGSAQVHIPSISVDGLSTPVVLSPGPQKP
# Procedure, shortened: as §1
# GABPA = molecular target: T3, GABPA (Homo sapiens, UniProt Q06546 1-454); details: protein: recombinant; tags: N-terminal GST; dsDNA, one strand shown
# T3 sequence: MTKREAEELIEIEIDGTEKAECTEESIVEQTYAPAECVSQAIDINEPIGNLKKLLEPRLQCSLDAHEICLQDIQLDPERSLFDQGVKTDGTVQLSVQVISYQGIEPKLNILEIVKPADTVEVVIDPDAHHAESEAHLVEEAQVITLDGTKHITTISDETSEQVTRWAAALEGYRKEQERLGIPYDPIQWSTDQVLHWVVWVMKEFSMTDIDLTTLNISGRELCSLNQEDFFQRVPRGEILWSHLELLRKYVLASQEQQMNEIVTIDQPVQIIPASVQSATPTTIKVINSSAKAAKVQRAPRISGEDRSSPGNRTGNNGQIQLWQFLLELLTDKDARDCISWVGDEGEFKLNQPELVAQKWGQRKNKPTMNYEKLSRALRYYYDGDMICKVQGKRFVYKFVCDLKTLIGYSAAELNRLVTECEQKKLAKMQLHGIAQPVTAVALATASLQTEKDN
# Procedure, shortened: as §1
# ERG = molecular target: T4, ERG (Homo sapiens, UniProt P11308 1-479); details: protein: recombinant; tags: N-terminal GST; dsDNA, one strand shown
# T4 sequence: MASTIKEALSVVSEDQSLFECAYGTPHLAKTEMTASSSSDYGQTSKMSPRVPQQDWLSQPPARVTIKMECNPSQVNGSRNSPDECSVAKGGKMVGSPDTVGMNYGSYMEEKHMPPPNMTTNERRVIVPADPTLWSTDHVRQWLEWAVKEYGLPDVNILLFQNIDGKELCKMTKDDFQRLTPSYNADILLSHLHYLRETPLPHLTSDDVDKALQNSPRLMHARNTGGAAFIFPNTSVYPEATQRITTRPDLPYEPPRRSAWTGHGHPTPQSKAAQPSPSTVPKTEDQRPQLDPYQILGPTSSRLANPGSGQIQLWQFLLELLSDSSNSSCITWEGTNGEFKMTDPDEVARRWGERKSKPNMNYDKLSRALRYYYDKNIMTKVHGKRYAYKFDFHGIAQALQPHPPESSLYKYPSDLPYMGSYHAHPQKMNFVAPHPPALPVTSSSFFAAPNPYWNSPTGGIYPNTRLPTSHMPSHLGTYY
# Procedure, shortened: as §1
# ELF1 = ELF1 (Homo sapiens, UniProt P32519 1-619); details: protein: recombinant; tags: N-terminal GST; dsDNA, one strand shown
# Procedure, shortened: as §1
# EHF = molecular target: T5, EHF (Homo sapiens, UniProt Q9NZC4 1-300); details: protein: recombinant; tags: N-terminal GST; dsDNA, one strand shown
# T5 sequence: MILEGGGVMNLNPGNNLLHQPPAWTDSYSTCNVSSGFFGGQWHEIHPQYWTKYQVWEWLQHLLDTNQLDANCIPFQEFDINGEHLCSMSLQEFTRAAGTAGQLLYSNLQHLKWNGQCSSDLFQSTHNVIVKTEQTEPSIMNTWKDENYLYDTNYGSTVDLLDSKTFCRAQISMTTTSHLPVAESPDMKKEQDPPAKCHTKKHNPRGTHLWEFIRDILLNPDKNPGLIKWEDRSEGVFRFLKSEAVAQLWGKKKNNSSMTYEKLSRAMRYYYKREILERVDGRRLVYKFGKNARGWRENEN
# Procedure, shortened: as §1
# SPI1 = SPI1 (Homo sapiens, UniProt P17947 1-270); details: protein: recombinant; tags: N-terminal GST; dsDNA, one strand shown
# Procedure, shortened: as §1
# SPIB = SPIB (Homo sapiens, UniProt Q01892 1-262); details: protein: recombinant; tags: N-terminal GST; dsDNA, one strand shown
# Procedure, shortened: as §1
# ELK3 = molecular target: T6, ELK3 (Homo sapiens, UniProt P41970 1-407); details: protein: recombinant; tags: N-terminal GST; dsDNA, one strand shown
# T6 sequence: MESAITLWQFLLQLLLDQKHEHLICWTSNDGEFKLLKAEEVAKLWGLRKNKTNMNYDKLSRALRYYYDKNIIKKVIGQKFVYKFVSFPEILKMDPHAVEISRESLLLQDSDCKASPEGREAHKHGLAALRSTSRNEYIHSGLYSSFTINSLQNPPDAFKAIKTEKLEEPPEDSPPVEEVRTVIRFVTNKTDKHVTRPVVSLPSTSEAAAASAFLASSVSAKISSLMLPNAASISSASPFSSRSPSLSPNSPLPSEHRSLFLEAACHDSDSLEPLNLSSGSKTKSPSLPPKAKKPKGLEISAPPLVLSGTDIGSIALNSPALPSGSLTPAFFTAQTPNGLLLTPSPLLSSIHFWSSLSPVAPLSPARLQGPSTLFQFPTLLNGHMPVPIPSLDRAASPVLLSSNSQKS
# Procedure, shortened: as §1
# FEV = molecular target: T7, FEV (Homo sapiens, UniProt Q99581 1-238); details: protein: recombinant; tags: N-terminal GST; dsDNA, one strand shown
# T7 sequence: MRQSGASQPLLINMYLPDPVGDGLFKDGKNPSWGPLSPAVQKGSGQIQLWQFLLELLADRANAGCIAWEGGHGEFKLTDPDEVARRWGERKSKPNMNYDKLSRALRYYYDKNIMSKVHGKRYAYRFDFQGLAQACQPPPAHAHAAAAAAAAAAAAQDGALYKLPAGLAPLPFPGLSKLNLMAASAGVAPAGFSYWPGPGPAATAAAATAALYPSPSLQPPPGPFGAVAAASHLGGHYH
# Procedure, shortened: as §1
# ETV5 = ETV5 (Homo sapiens, UniProt P41161 1-510); details: protein: recombinant; tags: N-terminal GST; dsDNA, one strand shown
# Procedure, shortened: as §1
# HSF1 = HSF1 (Homo sapiens, UniProt Q00613 1-529); details: protein: recombinant; tags: N-terminal GST; chain copies: 3; dsDNA, one strand shown
# Procedure, shortened: as §1
# SPIC = molecular target: T8, SPIC (Homo sapiens, UniProt Q8N5J4 1-248); details: protein: recombinant; tags: N-terminal GST; dsDNA, one strand shown
# T8 sequence: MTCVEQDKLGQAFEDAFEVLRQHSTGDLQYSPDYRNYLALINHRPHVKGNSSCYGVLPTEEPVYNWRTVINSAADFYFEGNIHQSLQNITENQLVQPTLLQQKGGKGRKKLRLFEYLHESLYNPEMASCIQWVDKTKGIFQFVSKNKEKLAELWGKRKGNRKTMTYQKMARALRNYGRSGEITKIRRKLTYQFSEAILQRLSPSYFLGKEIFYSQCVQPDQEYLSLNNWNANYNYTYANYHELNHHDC
# Procedure, shortened: as §1
# ELF4 = ELF4 (Homo sapiens, UniProt Q99607 1-663); details: protein: recombinant; tags: N-terminal GST; dsDNA, one strand shown
# Procedure, shortened: as §1
# ELK4 = molecular target: T9, ELK4 (Homo sapiens, UniProt P28324-2 1-405); details: protein: recombinant; tags: N-terminal GST; dsDNA, one strand shown
# T9 sequence: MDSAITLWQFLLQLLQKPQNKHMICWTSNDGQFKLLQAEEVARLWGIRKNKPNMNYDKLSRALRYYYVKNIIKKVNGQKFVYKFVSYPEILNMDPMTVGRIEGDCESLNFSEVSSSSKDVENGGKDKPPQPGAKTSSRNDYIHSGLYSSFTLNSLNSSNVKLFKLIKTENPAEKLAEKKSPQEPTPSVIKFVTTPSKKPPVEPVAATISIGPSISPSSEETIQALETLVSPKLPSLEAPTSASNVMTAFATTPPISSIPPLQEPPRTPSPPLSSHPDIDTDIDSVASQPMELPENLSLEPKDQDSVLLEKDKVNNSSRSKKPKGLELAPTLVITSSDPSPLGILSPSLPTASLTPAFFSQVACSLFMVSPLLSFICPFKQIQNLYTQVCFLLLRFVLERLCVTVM
# Procedure, shortened: as §1
# ETV2 = molecular target: T10, ETV2 (Homo sapiens, UniProt O00321 1-342); details: protein: recombinant; tags: N-terminal GST; dsDNA, one strand shown
# T10 sequence: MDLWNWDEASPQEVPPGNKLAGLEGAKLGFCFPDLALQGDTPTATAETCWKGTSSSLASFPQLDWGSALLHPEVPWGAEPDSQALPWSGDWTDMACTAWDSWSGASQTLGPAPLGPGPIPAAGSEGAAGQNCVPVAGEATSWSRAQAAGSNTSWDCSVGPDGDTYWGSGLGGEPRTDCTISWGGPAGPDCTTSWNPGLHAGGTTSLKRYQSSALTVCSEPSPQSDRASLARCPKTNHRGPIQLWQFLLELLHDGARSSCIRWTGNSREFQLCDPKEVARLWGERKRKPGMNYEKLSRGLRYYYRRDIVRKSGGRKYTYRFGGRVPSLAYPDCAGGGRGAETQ
# Procedure, shortened: as §1
# ELF3 = molecular target: T11, ELF3 (Homo sapiens, UniProt P78545 1-371); details: protein: recombinant; tags: N-terminal GST; dsDNA, one strand shown
# T11 sequence: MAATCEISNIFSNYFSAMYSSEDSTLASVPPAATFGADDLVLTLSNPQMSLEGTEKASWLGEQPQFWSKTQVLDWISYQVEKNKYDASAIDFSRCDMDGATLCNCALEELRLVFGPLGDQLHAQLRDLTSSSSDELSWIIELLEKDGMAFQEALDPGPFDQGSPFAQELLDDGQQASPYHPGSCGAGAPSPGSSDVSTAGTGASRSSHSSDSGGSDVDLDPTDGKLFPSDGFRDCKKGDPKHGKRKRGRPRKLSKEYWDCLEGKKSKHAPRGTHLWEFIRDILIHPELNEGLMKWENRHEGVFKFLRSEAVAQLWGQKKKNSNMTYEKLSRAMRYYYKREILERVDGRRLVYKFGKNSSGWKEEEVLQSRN
# Procedure, shortened: as §1
# CRX = CRX (Homo sapiens, UniProt O43186 1-299); details: protein: recombinant; tags: N-terminal GST; dsDNA, one strand shown
# Procedure, shortened: as §1
# ETV1 = ETV1 (Homo sapiens, UniProt P50549 1-477); details: protein: recombinant; tags: N-terminal GST; dsDNA, one strand shown
# Procedure, shortened: as §1
# Sequence of ETV1 (P50549 whole entry): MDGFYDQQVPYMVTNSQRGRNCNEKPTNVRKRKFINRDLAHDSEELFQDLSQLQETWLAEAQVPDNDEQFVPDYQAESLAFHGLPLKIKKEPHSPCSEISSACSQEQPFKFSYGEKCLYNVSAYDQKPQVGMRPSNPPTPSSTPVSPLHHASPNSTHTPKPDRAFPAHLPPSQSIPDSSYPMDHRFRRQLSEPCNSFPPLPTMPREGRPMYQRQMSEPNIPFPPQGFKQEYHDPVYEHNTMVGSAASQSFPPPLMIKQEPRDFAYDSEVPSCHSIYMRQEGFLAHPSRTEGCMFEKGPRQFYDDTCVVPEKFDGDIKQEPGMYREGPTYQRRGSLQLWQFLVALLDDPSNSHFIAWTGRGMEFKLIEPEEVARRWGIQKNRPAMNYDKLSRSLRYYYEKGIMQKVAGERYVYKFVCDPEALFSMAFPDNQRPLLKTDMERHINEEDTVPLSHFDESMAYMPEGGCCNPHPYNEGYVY
# Sequence of ETV5 (P41161 whole entry): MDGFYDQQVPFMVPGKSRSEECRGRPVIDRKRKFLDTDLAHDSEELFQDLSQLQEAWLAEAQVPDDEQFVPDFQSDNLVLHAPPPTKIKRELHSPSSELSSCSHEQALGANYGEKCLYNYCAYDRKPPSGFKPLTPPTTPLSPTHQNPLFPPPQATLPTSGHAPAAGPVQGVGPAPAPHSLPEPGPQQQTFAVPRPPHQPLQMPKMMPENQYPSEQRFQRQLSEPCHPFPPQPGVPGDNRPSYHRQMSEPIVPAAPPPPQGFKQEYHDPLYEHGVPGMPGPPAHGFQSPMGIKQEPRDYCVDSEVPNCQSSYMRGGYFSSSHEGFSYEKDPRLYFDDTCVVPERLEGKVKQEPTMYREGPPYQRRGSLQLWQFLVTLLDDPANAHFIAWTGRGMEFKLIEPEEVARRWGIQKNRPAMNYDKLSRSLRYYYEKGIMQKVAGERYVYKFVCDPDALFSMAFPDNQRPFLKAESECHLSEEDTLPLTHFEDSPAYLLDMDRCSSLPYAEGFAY
# Sequence of CRX (O43186 whole entry): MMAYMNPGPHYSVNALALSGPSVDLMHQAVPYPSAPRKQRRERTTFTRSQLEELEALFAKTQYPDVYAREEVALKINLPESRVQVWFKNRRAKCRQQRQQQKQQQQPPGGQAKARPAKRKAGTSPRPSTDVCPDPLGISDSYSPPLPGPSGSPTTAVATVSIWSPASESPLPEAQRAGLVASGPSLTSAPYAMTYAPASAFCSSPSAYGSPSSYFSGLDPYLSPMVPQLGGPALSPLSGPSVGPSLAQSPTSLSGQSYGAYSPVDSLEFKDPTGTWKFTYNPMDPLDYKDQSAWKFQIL
# Sequence of HSF1 (Q00613 whole entry): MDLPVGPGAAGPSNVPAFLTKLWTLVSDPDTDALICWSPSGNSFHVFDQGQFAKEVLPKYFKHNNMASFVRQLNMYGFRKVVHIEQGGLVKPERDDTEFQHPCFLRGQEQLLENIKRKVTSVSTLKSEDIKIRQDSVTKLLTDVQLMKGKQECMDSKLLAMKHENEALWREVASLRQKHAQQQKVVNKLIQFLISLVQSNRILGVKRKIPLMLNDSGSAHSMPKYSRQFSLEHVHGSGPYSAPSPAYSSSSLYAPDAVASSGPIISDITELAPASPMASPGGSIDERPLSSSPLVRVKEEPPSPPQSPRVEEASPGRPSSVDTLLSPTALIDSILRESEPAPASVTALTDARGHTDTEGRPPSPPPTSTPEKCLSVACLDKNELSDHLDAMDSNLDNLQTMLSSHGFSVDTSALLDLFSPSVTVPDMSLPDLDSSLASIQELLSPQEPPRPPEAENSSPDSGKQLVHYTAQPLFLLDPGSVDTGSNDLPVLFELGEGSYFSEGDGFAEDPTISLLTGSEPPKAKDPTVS
# Sequence of SPIB (Q01892 whole entry): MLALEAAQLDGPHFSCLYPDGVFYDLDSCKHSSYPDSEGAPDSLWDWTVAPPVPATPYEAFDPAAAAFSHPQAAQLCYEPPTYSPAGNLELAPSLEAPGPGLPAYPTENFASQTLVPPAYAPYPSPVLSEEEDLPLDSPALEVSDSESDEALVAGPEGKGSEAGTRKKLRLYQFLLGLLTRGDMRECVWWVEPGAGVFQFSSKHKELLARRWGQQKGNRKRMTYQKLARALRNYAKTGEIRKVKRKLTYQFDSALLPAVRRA
# Sequence of ELF4 (Q99607 whole entry): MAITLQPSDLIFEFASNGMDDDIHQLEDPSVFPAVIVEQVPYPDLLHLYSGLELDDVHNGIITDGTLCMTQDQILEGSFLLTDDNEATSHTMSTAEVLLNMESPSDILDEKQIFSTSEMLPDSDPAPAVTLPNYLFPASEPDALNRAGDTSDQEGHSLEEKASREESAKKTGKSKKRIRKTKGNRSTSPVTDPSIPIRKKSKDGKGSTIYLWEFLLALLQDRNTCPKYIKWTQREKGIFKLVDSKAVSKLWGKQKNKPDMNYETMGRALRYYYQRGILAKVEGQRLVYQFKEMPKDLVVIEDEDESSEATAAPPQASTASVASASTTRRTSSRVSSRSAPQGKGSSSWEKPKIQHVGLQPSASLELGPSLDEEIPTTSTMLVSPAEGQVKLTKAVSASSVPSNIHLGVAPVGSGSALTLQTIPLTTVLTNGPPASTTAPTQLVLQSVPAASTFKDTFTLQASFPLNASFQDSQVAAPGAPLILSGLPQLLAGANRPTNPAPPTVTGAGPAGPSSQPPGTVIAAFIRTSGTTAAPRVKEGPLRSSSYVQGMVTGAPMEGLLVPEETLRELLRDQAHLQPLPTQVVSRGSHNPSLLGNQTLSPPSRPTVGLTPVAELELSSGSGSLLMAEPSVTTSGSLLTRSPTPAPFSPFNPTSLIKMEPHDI
# Sequence of ELF1 (P32519 whole entry): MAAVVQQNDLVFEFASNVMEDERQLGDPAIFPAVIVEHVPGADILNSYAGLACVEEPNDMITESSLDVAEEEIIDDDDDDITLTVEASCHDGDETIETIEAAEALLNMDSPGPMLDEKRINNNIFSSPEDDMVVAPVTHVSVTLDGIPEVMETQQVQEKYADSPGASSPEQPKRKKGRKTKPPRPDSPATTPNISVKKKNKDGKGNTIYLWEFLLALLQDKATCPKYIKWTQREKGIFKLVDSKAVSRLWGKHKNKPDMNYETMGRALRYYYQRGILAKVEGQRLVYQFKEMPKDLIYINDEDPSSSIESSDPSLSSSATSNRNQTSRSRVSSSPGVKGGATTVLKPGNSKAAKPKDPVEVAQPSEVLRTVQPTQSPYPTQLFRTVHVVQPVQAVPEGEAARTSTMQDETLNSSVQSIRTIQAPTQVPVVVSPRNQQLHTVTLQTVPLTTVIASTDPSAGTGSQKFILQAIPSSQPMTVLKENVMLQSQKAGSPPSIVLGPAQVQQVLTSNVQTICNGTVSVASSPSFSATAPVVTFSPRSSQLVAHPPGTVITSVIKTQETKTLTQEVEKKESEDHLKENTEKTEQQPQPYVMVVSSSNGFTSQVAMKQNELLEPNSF
sequence,measurement,setting,value
AGCATT,binding signal,FLI1,"1.12 fold enrichment (6-mer frequency, TF over GST control)"
same,binding signal,ELK1,"1.13 fold enrichment (6-mer frequency, TF over GST control)"
same,binding signal,GABPA,"1.11 fold enrichment (6-mer frequency, TF over GST control)"
same,binding signal,ERG,"1.09 fold enrichment (6-mer frequency, TF over GST control)"
same,binding signal,ELF1,"1.1 fold enrichment (6-mer frequency, TF over GST control)"
same,binding signal,EHF,"1.08 fold enrichment (6-mer frequency, TF over GST control)"
same,binding signal,SPI1,"1.03 fold enrichment (6-mer frequency, TF over GST control)"
same,binding signal,SPIB,"1.05 fold enrichment (6-mer frequency, TF over GST control)"
same,binding signal,ELK3,"1.07 fold enrichment (6-mer frequency, TF over GST control)"
same,binding signal,FEV,"1.11 fold enrichment (6-mer frequency, TF over GST control)"
same,binding signal,ETV5,"1.03 fold enrichment (6-mer frequency, TF over GST control)"
same,binding signal,HSF1,"1.2 fold enrichment (6-mer frequency, TF over GST control)"
same,binding signal,SPIC,"1.03 fold enrichment (6-mer frequency, TF over GST control)"
same,binding signal,ELF4,"1.11 fold enrichment (6-mer frequency, TF over GST control)"
same,binding signal,ELK4,"1.08 fold enrichment (6-mer frequency, TF over GST control)"
same,binding signal,ETV2,"1.06 fold enrichment (6-mer frequency, TF over GST control)"
same,binding signal,ELF3,"1.22 fold enrichment (6-mer frequency, TF over GST control)"
same,binding signal,CRX,"1.32 fold enrichment (6-mer frequency, TF over GST control)"
same,binding signal,ETV1,"1.13 fold enrichment (6-mer frequency, TF over GST control)"
